KB-V1 MDR tox: kills drug-selected multidrug resistant KB-V1 cells; Potency, µM (series often up to 46.1 µM), hits mostly cytotoxic; hit rate 3.4% among 400,000; KB-V1 MDR cells viability, CellTiter-Glo, 72 h; note: nearly all actives have a fitted effect of over 60% in size
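Cells of the MDR subline KB-V1 are plated, dosed with compound at multiple concentrations, and incubated 72 h at 37 degrees C; CellTiter-Glo is then added and luminescence read after 10 min.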
MCF10A rereplic: DNA re-replication induction in MCF 10a cells. MCF 10A DNA re-replication, Hoechst nuclear intensity, 48 h. Potency, µM (highest dose often 46.1 µM), hits mostly activators. hit rate 2.9% among 350,000; note: nearly all actives have a fitted effect of over 50% in size
ELG1 DNA repair: ELG1-dependent DNA repair inhibition; HEK293T ELG1-luciferase reporter, luminescence, 16 h; DNA damage induced by 5-fluorouridine; Potency, µM (doses to about 46.1 µM), usual class: inhibitors; hit rate 2.3% among 330,000; AID 504467; note: nearly all actives have a fitted effect of over 55% in size
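Quantitative HTS, concentration-response format. 2,000 cells/well co-treated with 5-fluorouridine and compound, 16 hr in 5% CO2 at 37 °C; ONE-Glo luminescence read after 30 min.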
SW480 rereplic: DNA re-replication induction in SW480 cells. AID 624297. SW480 DNA re-replication, Hoechst DNA content imaging, 48 h. Potency, µM (doses to about 46.1 µM), usual class: activators. hit rate 1.8% among 340,000; note: nearly all actives have a fitted effect of over 55% in size
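Quantitative HTS format with DMSO vehicle controls; 48 hr drug incubation at 37 C, then 40 min Hoechst staining and scanning imager measurement at 405 nm excitation.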
KB-3-1 tox: kills parental KB-3-1 adenocarcinoma cells. KB-3-1 viability, CellTiter-Glo ATP luminescence, 72 h. Potency, µM (highest dose often 46.1 µM), most hits filed as cytotoxic. hit rate 1.4% among 400,000; note: nearly all actives have a fitted effect of over 60% in size
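Screening of KB-3-1 cells (DMEM, 10% FBS, phenol-red free) ran from lowest to highest compound concentration; after 72 h at 37 °C viability was read luminescently and curves fitted.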
Hits are given with their value; . = inactive; ? = inconclusive; / = no result given; ! = a repeat was not active; [ ] = remark or other dose. A selection: hits, their analogues and other compounds. The true share with any hit is near 8.1%. Calls come from the whole dose curve; as a rule, active = well fitted curve in the direction sought with a large enough effect; inconclusive = small, poorly fitted or top-dose-only effect, or another doubt; inactive = no such curve, though single readings can be large; an effect the other way counts as inactive or inconclusive.

SMILES	KB-V1 MDR tox	MCF10A rereplic	ELG1 DNA repair	SW480 rereplic	KB-3-1 tox
CC(=O)c1cccc(NC(=O)CNC(=O)c2sc3ccccc3c2Cl)c1	.	?	.	?	.
O=[N+]([O-])c1ccccc1/C=N/N1CCN(c2ccc(Cl)cc2)CC1	10µM	.	.	.	?
CCCCNc1c(-c2cccc(-c3cc(C(C)=O)cs3)c2)nc2ccc(C)cn12	21µM	?	?	?	?
CCCCC(=O)N(C)c1c(C)nc2ccc(C(=O)Nc3cccc(NS(C)(=O)=O)c3)cn12	.	/	/	/	.
COc1ccc(C2C(=O)N(C3CCCCC3)CC(=O)N2Cc2ccco2)cc1 (stereo not given)	.	.	.	.	.
COc1ccc(NC(=O)CC2C(=O)N(C)C(=S)N2CCc2ccccc2)cc1 (stereo not given)	10µM	?	?	?	?
Cc1ccc(C(C)C)c(OCC(=O)Nc2ccc3c(c2)nc(CN2CCCC2)n3C)c1	.	?	13µM	.	?
Cc1ccnc(NC(=S)Nc2cccc([S+](=O)([O-])Nc3ccccc3F)c2)c1	.	/	/	/	.
CN(C)c1cc[n+](CC(=O)c2ccc(Br)cc2)cc1	.	.	9.2µM	.	.
CC1CCN(C(=O)C2COc3ccccc3C2)CC1 (stereo not given)	?	/	/	/	.
Cc1ccc2nc(-c3ccc(NC(=O)Cc4cccs4)cc3)[nH]c2c1	.	?	?	?	.
Cc1coc2c1C(=O)C(=O)c1c-2ccc2c1CCCC2(C)C	7.3µM	?	?	.	6.5µM
CC1(c2ccc(OC(F)F)cc2)NC(=O)N(CC(=O)N2CCN(C(=O)c3ccco3)CC2)C1=O (stereo not given)	?	.	.	.	.
COc1cccc(C2=CC(c3ccccc3O)NC(C)(C)N2)c1 (stereo not given)	.	/	/	/	.
O=C(c1cc2nc(-c3ccc(F)cc3)cc(C(F)(F)F)n2n1)N1CCCCC1c1cccnc1 (stereo not given)	?	?	8.2µM	?	3.3µM
CCc1ccc2nc3n[nH]c(N)c3cc2c1	12µM	.	?	.	?
COCCCNc1nc(-c2ccncc2)nc2ccccc12	.	.	18.4µM	?	.
c1nc(N2CCCCCC2)c2[nH]cnc2n1	23µM	.	?	.	.
Oc1c(C(c2ccccc2F)N2CCC3(CC2)OCCO3)sc2nc(-c3ccco3)nn12 (stereo not given)	.	/	/	/	.
CN(C)S(=O)(=O)c1cccc(NC(=O)/C=C/c2ccc(S(=O)(=O)N3CCOCC3)cc2)c1	/	?	23µM	.	/
O=C(Nc1ccc(Cl)cc1C(F)(F)F)C(Sc1nnc(-c2cccs2)o1)c1ccccc1 (stereo not given)	15µM	1.6µM	.	/	?
CCCCCCOC(=O)C[N+](C)(C)CCOC1CC2CCC1(C)C2(C)C (stereo not given)	.	?	?	.	.
CCOC(=O)c1noc2ncn(CC(=O)Nc3cccc(C(F)(F)F)c3)c(=O)c12	.	/	/	/	.
Cc1ccccc1-c1nc(CN(Cc2c(C)nn(C)c2C)C2CC2)c(C)o1	.	?	?	.	?
CCN1/C(=C/c2ccc3cc(C)cc(C)c3[n+]2CC)Sc2cc(C)ccc21	.	5.8µM	?	.	.
SMILES	KB-V1 MDR tox	MCF10A rereplic	ELG1 DNA repair	SW480 rereplic	KB-3-1 tox
CN1CCN(S(=O)(=O)c2ccc(-c3ccc(S(=O)(=O)N4CCN(C)CC4)cc3)cc2)CC1	/	/	.	/	/
Cc1cccc(/C=N/NC(=O)c2cc(Br)ccc2O)n1	.	.	?	.	.
CCCCCCCCCCOC(=O)Cn1c(COc2ccccc2)[n+](C)c2ccccc21	.	?	.	.	.
CCc1ccc(-c2cc(C)no2)cc1S(=O)(=O)N1CCOc2ccccc21	21µM	?	?	.	.
Cc1nc2sc(C(=O)Nc3ccccc3Cc3ccccc3)c(C)c2c(=O)[nH]1	?	5.8µM	?	.	.
CC(C)c1ccc(-c2c(C#N)c(N)nc(SCC(=O)N3CCCCC3)c2C#N)cc1	?	7.3µM	?	?	?
CCN(CCCNC(=O)c1nn(-c2ccc(OC)cc2)c(=O)c2c1c1ccccc1n2C)c1cccc(C)c1	.	/	/	/	.
CC(=O)c1cccc(NC(=S)NC(=O)c2cncc(Br)c2)c1	?	.	?	.	?
C=CCOc1ccc(/C=C2\SC(N)=NC2=O)cc1OC	.	.	?	.	.
CC1Cc2ccccc2N1CC(=O)Nc1ccc(Cl)c(S(=O)(=O)N(C)C)c1 (stereo not given)	.	.	23µM	.	.
CCN(Cc1ccccc1)C(=O)c1ccc(CNS(=O)(=O)c2ccc(C)cc2)cc1	18µM	21µM	.	.	.
COc1ccc(-c2cc3c(c4c2ccn4C)C2CCC3C2)cc1OC (stereo not given)	.	/	/	/	.
Cc1ccc(N2CC(C(=O)OCC(=O)NNC(=O)c3ccccc3)CC2=O)cc1 (stereo not given)	.	.	.	.	.
O=C(NCC1COc2ccccc2O1)c1ccc(NC(=O)C(c2ccccc2)c2ccccc2)cc1 (stereo not given)	.	?	?	23µM	.
CCOC(=O)c1[nH]c2cc(OC)c(OC)cc2c1NC(=O)C(C)N1CCN(Cc2ccccc2)CC1 (stereo not given)	?	?	9.2µM	?	?
CCOC(=O)CC1(C)NC(=O)c2c(C)sc(C(=O)OCC)c2N1 (stereo not given)	16µM	.	.	.	.
COc1ccc(N(Cc2cccs2)C(=O)c2ccc(Br)o2)cc1	.	/	/	/	.
c1ccc(CNc2ncnc3c2cnn3-c2ccccc2)cc1	2.59µM	9.2µM	?	13µM	5.17µM
O=C(c1cccc(S(=O)(=O)NCc2ccccc2)c1)N1CCCC(C(F)(F)F)C1 (stereo not given)	.	.	?	.	.
C=CCNC(=O)/C(=C\c1ccco1)NC(=O)c1ccco1	.	.	.	.	.
COc1ccc(CNC(=O)c2cc3cc(OC)ccc3oc2=O)cc1	?	16µM	.	.	15µM!
Cc1cc(C)cc(NS(=O)(=O)c2ccc(NC(=O)C3CCCCC3C(=O)O)cc2)c1 (stereo not given)	.	.	.	.	.
Cc1cccc(N2CCN(c3nc4ccccc4n4cnnc34)CC2)c1C	.	?	.	.	.
OC1CCN(c2cc(-c3ccccc3)nc3cc(-c4ccc(F)cc4)nn23)CC1	.	.	13µM	.	.
CCCCN(CC)CCCNC(=O)c1cc2c(=O)n(CC)c3ccccc3c2s1	.	?	?	?	?
C=CCOc1ccc2nc(NC(=O)OC)[nH]c2c1	1.2µM	1.5µM	?	1.3µM	0.65µM
Cc1cn([C@H]2C[C@H](O)[C@@H](CNC(=O)[C@@H]3CCCN3Cc3ccccc3)O2)c(=O)[nH]c1=O	.	/	/	/	.
COc1ccc(OC)c(Nc2nc3ccccc3nc2-n2nc(C)cc2C)c1	.	/	/	/	.
Cc1ccc(NC(=O)C2CCCN(S(=O)(=O)c3cccc4cccnc34)C2)cc1Cl (stereo not given)	.	/	/	/	.
